Laboratory results reported in PubChem BioAssay (NCATS).
Records with an inconclusive call do not appear. Activity calls are given as the source filed them. Calls come from the whole dose curve; as a rule, active = well fitted inhibition curve with a large enough effect; inconclusive = small, poorly fitted or top-dose-only effect; inactive = no such curve, though single readings can be large or run the other way.

test: qHTS assay for measurement of the activity of small molecule inhibitors on Zika virus induced Caspase-3 activity in human iPSC derived neural progenitor cells (hNPCs) (AID 1224857); conditions: hNPCs ZIKV-induced caspase-3/7, Caspase-Glo luminescence, 6 h; series mostly up to 45.7 µM; note: nearly all actives have a fitted effect of over 65% in size
Method in brief: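 Caspase-3/7 induction by a 6-hour ZIKV infection was quantified with a luminescent Caspase-Glo 3/7 reagent incubated 30 minutes at room temperature. Compounds were preincubated with hNPCs for 1 hour; inhibition was calculated against uninfected and infected control wells.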

Compound	outcome
Clc1ccccc1N1CCNCC1	inactive
CC(Cc1ccccc1)N(C)Cc1ccco1 (stereo unspecified)	inactive
ClCCN1CCCC1	inactive
O=C(O)/C=C\C(=O)O	inactive
CCN(CCO)CCn1c(Cc2ccccc2)nc2c1c(=O)n(C)c(=O)n2C	inactive
C[C@]12Cc3cn[nH]c3C[C@@H]1CC[C@@H]1[C@@H]2CC[C@@]2(C)[C@H]1CC[C@]2(C)O	inactive
C[C@]12CCC(=O)C=C1CC[C@@H]1[C@@H]2CC[C@@]2(C)[C@H]1CC[C@]2(C)O	inactive
O=c1c(C2CC(c3ccc(-c4ccc(Br)cc4)cc3)Cc3ccccc32)c(O)sc2ccccc12 (stereo unspecified)	inactive
CC[N+]1(CC)CCC(OC(=O)C(O)(c2ccccc2)c2ccccc2)C1 (stereo unspecified)	inactive
CCCCCN(C)CCC(O)(P(=O)(O)O)P(=O)(O)O	inactive
O=C1OC(CCN2CCCCC2)OC1(c1ccccc1)c1ccccc1 (stereo unspecified)	inactive
CCc1cc2c(s1)-n1c(C)nnc1CN=C2c1ccccc1Cl	inactive
O=c1[nH]c2ccccc2n1C1CCNCC1	inactive
C[C@@H]1CC2=CC(=O)CC[C@@H]2[C@H]2CC[C@@]3(C)[C@@H](CC[C@]3(C)O)[C@@H]21	inactive
c1ccc(N2CCNCC2)cc1	inactive
CCN(CC)C(=O)[C@@H]1C=C2c3cccc4[nH]cc(c34)C[C@H]2N(C)C1	inactive

test: qHTS assay for measurement of the activity of small molecule inhibitors on Zika virus induced Caspase-3 activity in human astrocytoma cells (AID 1224859); conditions: SNB-19 ZIKV-induced caspase-3/7, luminescence, 6 h; series mostly up to 45.7 µM
Method in brief: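 In SNB-19 cells plated at 250 cells/well and grown 16-20 h, compounds were applied 1 h before ZIKV (2 FFU/cell). Six hours later caspase-3/7 luminescence was recorded.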

Compound	outcome
Clc1ccccc1N1CCNCC1	inactive
CC(Cc1ccccc1)N(C)Cc1ccco1 (stereo unspecified)	inactive
ClCCN1CCCC1	inactive
CCN(CCO)CCn1c(Cc2ccccc2)nc2c1c(=O)n(C)c(=O)n2C	inactive
C[C@]12Cc3cn[nH]c3C[C@@H]1CC[C@@H]1[C@@H]2CC[C@@]2(C)[C@H]1CC[C@]2(C)O	inactive
COP(=S)(OC)SCN1C(=O)c2ccccc2C1=O	inactive
C[C@]12CCC(=O)C=C1CC[C@@H]1[C@@H]2CC[C@@]2(C)[C@H]1CC[C@]2(C)O	inactive
O=c1c(C2CC(c3ccc(-c4ccc(Br)cc4)cc3)Cc3ccccc32)c(O)sc2ccccc12 (stereo unspecified)	inactive
CC[N+]1(CC)CCC(OC(=O)C(O)(c2ccccc2)c2ccccc2)C1 (stereo unspecified)	inactive
O=C1OC(CCN2CCCCC2)OC1(c1ccccc1)c1ccccc1 (stereo unspecified)	inactive
CCc1cc2c(s1)-n1c(C)nnc1CN=C2c1ccccc1Cl	inactive
O=c1[nH]c2ccccc2n1C1CCNCC1	inactive
C[C@@H]1CC2=CC(=O)CC[C@@H]2[C@H]2CC[C@@]3(C)[C@@H](CC[C@]3(C)O)[C@@H]21	inactive
c1ccc(N2CCNCC2)cc1	inactive
CCN(CC)C(=O)[C@@H]1C=C2c3cccc4[nH]cc(c34)C[C@H]2N(C)C1	inactive
